Out of some 3,600 compounds screened, about 900 (25%) were called active. Not all results are given here. Potency and affinity values are given separately. A number with no mark means an inactive call. How the calls were made is not given here.
target: Protein Tat (Human immunodeficiency virus type 1 group M subtype B (isolate HXB2)) (UniProt P04608); assay: HIV-1 Tat–TAR interaction blockers – biochemical, fluorescence polarization, FAM-labeled TAR RNA, counter-screen for Vif-APOBEC3G degradation inhibitor project, dose response (AID 1117361); details: Tat-TAR RNA binding; series mostly up to 100 µM; inhibition: at the top concentration

Structure (SMILES) | inhibition | outcome
Cc1snc(S(=O)(=O)Cc2ccccc2Cl)c1C#N | 1.35% | –
COc1ccc(/C=C/CN2CCN(Cc3ccccc3)C(CCO)C2)cc1 (configuration not stated) | – | inactive
CSc1ccccc1NC(=O)c1noc2c1CCC2 | – | inactive
CCCCS(=O)(=O)N1CCCC(C(=O)N2CCOCC2)C1 (configuration not stated) | 12.4% | –
COc1ccc(C2CC(O)(c3ccccc3)Oc3c(C)ccc(C)c32)cc1 (configuration not stated) | – | inactive
Cn1c2ccccc2c2ccc3c(c21)C(=O)C=CC3=O | 4.34% | –
CCOc1cc(C(C(=O)NCC2CCCO2)N(C(=O)Cn2nnc3ccccc32)c2cccc(OC)c2)ccc1O (configuration not stated) | – | inactive
Cc1ccc(CN(C(=O)Cn2nnc3ccccc32)C(C(=O)NCc2ccco2)c2cccs2)cc1 (configuration not stated) | 8.78% | –
CCCCn1c(SCC(=O)Nc2ccc3c(c2)OCCO3)nnc1C(CC)N(C)C (configuration not stated) | – | inactive
C/C(=N\Nc1ccc2nncn2n1)c1ccc(Br)s1 | 1.65% | –
COc1cc(Cc2cnc(N)nc2N)cc(OC)c1OC | – | inactive
O=C1C(C=NC2CC2)=C(O)c2ccccc21 | 6.76% | –
COc1ccc(Cl)cc1N(CC(=O)Nc1ccc2c(c1)OCCO2)S(C)(=O)=O | 5.41% | –
O=C(CN1CCN(CC(=O)Nc2ccc3c(c2)OCO3)CC1)Nc1ccc(F)cc1 | 2.73% | –
CCn1c(=O)c2cc(C(=O)N(C)c3ccccc3F)sc2c2ccccc21 | – | inactive
CCOC(=O)N1CCC(NC(=O)C2CCN(c3nc(-c4ccc(OC)cc4)no3)CC2)CC1 | 4.77% | –
Cc1oc(-c2ccccc2)nc1C(=O)OCC(=O)NCc1ccc(F)cc1 | 27.1% | –
CS(=O)(=O)N(CC(=O)NCc1ccc2c(c1)OCO2)Cc1ccccc1 | – | inactive
Cc1cc(C(=O)OC2CCOC2=O)c2ccccc2n1 (configuration not stated) | 4.05% | –
CCOC(=O)C1CCCN(C(=O)c2c(-c3ccccc3Cl)noc2C)C1 (configuration not stated) | 5.41% | –
O=C(CCCc1c[nH]c2ccccc12)NCc1ccc2c(c1)OCO2 | – | inactive
O=C(OCC(=O)N1CCN(C(=O)c2ccco2)CC1)c1cc(-c2ccco2)nc2ccccc12 | 27.7% | –
CCOC(=O)C1CCCN(Cc2ccc(O)c(OC)c2)C1 (configuration not stated) | 3.38% | –

Structure (SMILES) | inhibition | outcome
CC(C)Oc1ccc(C(=O)N(Cc2ccco2)C2CCS(=O)(=O)C2)cc1 (configuration not stated) | 2.34% | –
O=C(CSc1nnc2n(C3CCCCC3)c(=O)c3ccccc3n12)OC1CCCCC1 | – | inactive
Cc1cc(Cl)c(S(=O)(=O)NCc2cccnc2)cc1OCC(=O)NC1CCCCC1 | – | inactive
O=S(=O)(c1cccs1)n1nnc2ccccc21 | – | inactive
COc1cc(-c2nnc(SCc3cc(=O)oc4cc(O)c(O)cc34)o2)cc(OC)c1OC | 1.67% | –
C=C(c1ccc(OCCO)cc1)c1ccc(OCCO)cc1 | 12.8% | –
CC(=O)N1CCN(c2ccc(NC(=O)COc3ccc(Cl)cc3Cl)cc2)CC1 | 8.87% | –
Cc1nc2ccc(NS(=O)(=O)c3ccc(F)cc3F)cc2s1 | – | inactive
CC1(C)C/C(=C(/C#N)C(N)=O)CCO1 | 8.11% | –
COc1cc2c(cc1OC)C(C(=O)O)C(c1cc(Br)c(O)c(OC)c1)N(C)C2=O (configuration not stated) | 0.68% | –
Cc1sc2ncnc(OCC(=O)NCC3CCCO3)c2c1C (configuration not stated) | 10.1% | –
CN(Cc1ccccc1)C(=O)C1CCCN1S(=O)(=O)c1ccc2c(c1)n(C)c(=O)c(=O)n2C (configuration not stated) | – | inactive
O=C(NCCSCc1ccccc1)c1ccc(C2SCC(=O)N2Cc2ccccc2)cc1 (configuration not stated) | – | inactive
CCCn1nc(Oc2nc(SC)nc(N(C)C)n2)ccc1=O | – | inactive
O=C(Nn1cnnc1)c1cc(-c2cccc(Br)c2)nc2ccccc12 | – | inactive
COc1ccc2nc(-c3ccccc3)cc(C(=O)OCC(=O)N3CC(C)OC(C)C3)c2c1 (configuration not stated) | – | inactive
CC(C)OP(=O)(OC(C)C)C(O)c1ccc(N(C)C)cc1 (configuration not stated) | 7.42% | –
Cc1oc(/N=C/c2cccc3ccccc23)c(C#N)c1C | 3.67% | –
O=C1C=C(c2c(O)ccc3ccccc23)c2ccccc2C1=O | 3.01% | –
COc1ccc(CCN2CC(C(=O)NCC(c3ccccc3)N(C)C)CC2=O)cc1OC (configuration not stated) | – | inactive
COc1cc2c(cc1OC)C(C)N(C(=O)c1cc3n(n1)C(C(F)(F)F)CC(c1ccco1)N3)CC2 (configuration not stated) | 14.9% | –
Cc1[nH]c(=O)[nH]c(=O)c1S(=O)(=O)N1CCCC(C(=O)NCCc2ccccc2)C1 (configuration not stated) | – | inactive
CCC(C)[C@H](NC(=O)N1CCCC1)C(=O)O (some centres not stated) | 3.38% | –

Structure (SMILES) | inhibition | outcome
CCOC(=O)c1[nH]nc(-c2c(O)cc(C)cc2O)c1-c1csc(C)n1 | 4.95% | –
CC(=O)N1CCc2cc(S(=O)(=O)NC(C(=O)NC3CCCc4ccccc43)C(C)C)ccc21 (configuration not stated) | 6.14% | –
Cc1nc2ccc(S(=O)(=O)NC(C(=O)N3CCC(C)CC3)C(C)C)cc2s1 (configuration not stated) | 0.68% | –
COC(=O)C1CCCN1S(=O)(=O)c1ccc2ccccc2c1 (configuration not stated) | – | inactive
Cc1ccc(Nc2nc3ccccc3nc2-n2nc(C)cc2C)cc1 | – | inactive
Cc1cc(SCC(=O)Nc2ccccc2C)nc(C)n1 | 8.78% | –
Cc1cccc(NC(=O)CSc2nnc(-c3ccccc3C)o2)c1 | 4.77% | –
COCCn1c(SCC(=O)Nc2cccc(C)n2)nnc1-c1ccco1 | – | inactive
Cc1nc(SCC(=O)Nc2ccnc3ccccc23)n[nH]1 | 11.6% | –
CC(C)Cn1c(SCC(=O)Nc2cccnc2Cl)nnc1-c1ccco1 | 1% | –
Cc1c(Cl)cccc1NC(=O)CSc1nnc(C)n1-c1ccccc1 | – | inactive
CCC1(C)Cc2c(sc(NC(=O)CCC(=O)O)c2C#N)CO1 (configuration not stated) | 4.09% | –
CCCSc1nc2c(cnn2-c2ccc(C)cc2)c(=O)[nH]1 | – | inactive
CCCCc1cc(C(=O)Cc2ccccn2)c(O)cc1O | 8.35% | –
CC(C)NC(=O)c1ccc(COCC(F)(F)C(F)F)cc1 | – | inactive
CN(C)CCOCCSc1ccc(Cl)cc1 | – | inactive
CC(C)(NO)/C(=N\O)c1ccccc1 | 6.14% | –
Cc1cc(Nc2ccc(Br)cc2)n2nc(C)nc2n1 | – | inactive
CCc1cc2c(N3CCCCC3)ncnc2s1 | – | inactive
CCOc1ccc(Nc2nc(Cc3nnc(SCC(=O)NCC4CCCO4)n3C)cs2)cc1 (configuration not stated) | – | inactive
CCOC(=O)c1c(C)[nH]c(C(=O)OCC(=O)N2c3ccccc3CC2C)c1C (configuration not stated) | 7.5% | –
S=C(Nc1cccc(Cl)c1)NC1CCCCC1 | 3.41% | –
CC(=O)c1cccc(NC(=O)c2cnn3ccccc23)c1 | 4.77% | –

Structure (SMILES) | inhibition | outcome
Cn1nnc(NC(=O)c2cccc(F)c2)n1 | 5.46% | –
CC(=O)N1CCc2cc(S(=O)(=O)NCCC(=O)Nc3cccc(C)c3C)ccc21 | 10.9% | –
CC(=O)Nc1ccc(NC(=O)CN(c2cccc(C(C)=O)c2)S(C)(=O)=O)cc1 | – | inactive
CC1CCc2[nH]c3ccc(C(=O)N(C)CC(=O)Nc4ccc(F)cc4)cc3c2C1 (configuration not stated) | – | inactive
O=C(NNC(=O)c1ccccc1F)c1cccc(-n2cccc2)c1 | – | inactive
CCN(CC)C(=O)NCc1c(C)cc(C)cc1C | – | inactive
Cc1ccc(-n2[nH]c(=O)c3cccnc32)cc1 | – | inactive
O=C(Nc1ccc(Cl)c(-c2nc3ccccc3[nH]2)c1)c1cccnc1 | 3.41% | –
CCCCCCN(C(=O)CCCCCN1C(=O)NC(c2ccc(C(C)(C)C)cc2)C(C(=O)OCc2ccccc2)=C1C)C(C(=O)NCCCC)c1ccc(OCC(=O)OC)c(C(=O)OC)c1 (configuration not stated) | 0.82% | –
CCOC(CNC(=O)C(=O)Nc1cc2c3c(c1)CC(=O)N3CCC2)OCC | 0.33% | –
CCOC(=O)C1CCN(S(=O)(=O)c2cccc(-c3cn4cccc(C)c4n3)c2)CC1 | 2.7% | –
C/C(=N\n1c(C)nc2ccccc2c1=O)c1ccc(C)o1 | – | inactive
COc1ccc(C(=O)CSc2n[nH]c(N)n2)cc1 | 0.68% | –
CCOC(=O)c1sc(-c2ccccc2)cc1NC(=O)CSc1nnnn1C | – | inactive
Cc1cc(C(=O)N2CCN(C/C=C/c3ccccc3)CC2)cs1 | 6.76% | –
CC1=C(C(=O)N2CCCCC2)C2(CCC(C)CC2)OC1=O (configuration not stated) | 2.03% | –
COc1ccc(OC)c(S(=O)(=O)Nc2cnc3ccccc3c2)c1 | 4.09% | –
COc1ccc(NS(=O)(=O)c2cccc(Cl)c2Cl)cc1S(=O)(=O)N1CCCCC1 | 4.77% | –
COC(=O)CN1C(=O)C(O)=C(C(C)=O)C1c1ccc([N+](=O)[O-])cc1 (configuration not stated) | 2.73% | –
CC1(c2ccccc2)NC(=O)N(CC(=O)Nc2cccc(C#N)c2)C1=O (configuration not stated) | 0.7% [at 50 µM] | –
CS(=O)(=O)N1CCC(C(=O)Nc2ccccc2)CC1 | – | inactive
O=C(CCc1ccccc1)Nc1ccc2c(c1)OCCO2 | – | inactive
COc1ccccc1N(CC(=O)NC(C)C)S(=O)(=O)c1cccs1 | – | inactive

Structure (SMILES) | inhibition | outcome
O=C(Nc1cc(Cl)ccn1)C1CCN(S(=O)(=O)c2cccs2)CC1 | 8.78% | –
CC(C)c1nnc(NC(=O)CCC(=O)NCc2ccco2)s1 | 0.68% | –
O=C(CN1CCCCC1)Nc1nnc(-c2ccccc2)s1 | 0.68% | –
O=C(Nc1ccncc1)C1CCN(S(=O)(=O)c2c(Cl)cccc2Cl)CC1 | 6.35% | –
CC(=O)C1=C(N2CCCCC2)CCC1=O | 4.73% | –
Cc1ccc(CNC(=O)CN(c2cccc([N+](=O)[O-])c2)S(C)(=O)=O)cc1 | – | inactive
CCCn1[nH]cc(SC)c(=O)c1=O | – | inactive
O=c1c(N=Nc2ccc(O)cc2)c(-c2ccccc2)[nH]n1-c1ccc([N+](=O)[O-])cc1 | 3.3% | –
CC(SC1=NCCS1)C(=O)Nc1nnc(-c2ccc(Cl)cc2)s1 (configuration not stated) | – | inactive
CCn1cc(S(=O)(=O)CC(=O)Nc2ccc(OC)cc2)c2ccccc21 | 0.68% | –
COc1cc(C(=O)Nc2ccc(S(=O)(=O)NC(C)C)cc2)cc(OC)c1OC | 6.82% | –
C#Cc1ccc([C@H]2C=C(C(=O)N3CCOCC3)O[C@@H](OCc3ccc(CO)cc3)C2)cc1 | – | inactive
COc1ccccc1C(=O)Nc1cccc(-c2cn3ccsc3n2)c1 | 4.05% | –
O=C(OCn1ncc(Br)c(Br)c1=O)c1ccc(F)cc1 | 1.35% | –
C=CCc1ccc(OCCCCN2CC(C)OC(C)C2)c(OC)c1 (configuration not stated) | 7.5% | –
O=C(NCCCN1CCOCC1)C1(c2ccccc2)CCCC1 | – | inactive
Oc1c(CN2CCOCC2)cc(CN2CCOCC2)c(O)c1O | 1% | –
Cc1ccc(C(=O)Oc2ccc(Cl)c3cccnc23)cc1[N+](=O)[O-] | 0.68% | –
O=[N+]([O-])c1cc(CN2CCN(c3cccc(C(F)(F)F)c3)CC2)c2cccnc2c1O | 1.65% | –
COc1ccc(C(=O)Oc2c(CN3CCOCC3)cc(Cl)c3cccnc23)cc1 | – | inactive
